PubChem BioAssay (EPA / NIEHS)
Results filed as inconclusive are left out. The source made the active and inactive calls. How the source made its calls: active means hit-call score of the fitted dose curve at least 0.9, where 1 is the maximum; inconclusive means response in the unintended direction; inactive means score below 0.9.

molecular target: Norway rat Vesicular Monoamine Transporter (VMAT2), neurotransmitter transporter, Slc18a2 (gene 25549) (UniProt Q01827); assay: NVS_TR_rVMAT2: NovaScreen (NVS) Transporter Assay for Norway rat Vesicular Monoamine Transporter (VMAT2), neurotransmitter transporter (AID 2283376);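 further: actives lower the bound radioligand signal below the DMSO level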
Sequence (Q01827 whole entry, looked up): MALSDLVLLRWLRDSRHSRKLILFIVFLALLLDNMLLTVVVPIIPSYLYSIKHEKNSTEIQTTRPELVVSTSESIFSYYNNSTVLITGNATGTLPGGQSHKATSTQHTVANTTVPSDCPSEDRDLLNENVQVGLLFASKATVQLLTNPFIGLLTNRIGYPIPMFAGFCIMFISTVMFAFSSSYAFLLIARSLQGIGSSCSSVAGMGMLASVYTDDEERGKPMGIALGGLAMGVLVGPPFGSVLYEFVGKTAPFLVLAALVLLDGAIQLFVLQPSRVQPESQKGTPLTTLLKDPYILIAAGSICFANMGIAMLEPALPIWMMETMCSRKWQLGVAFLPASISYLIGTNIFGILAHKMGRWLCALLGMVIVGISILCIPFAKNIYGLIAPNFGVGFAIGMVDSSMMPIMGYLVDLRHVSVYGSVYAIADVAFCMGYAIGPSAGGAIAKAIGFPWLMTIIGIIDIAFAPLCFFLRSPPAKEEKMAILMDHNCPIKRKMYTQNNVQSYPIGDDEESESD
Experimental: NVS_TR_rVMAT2 is a biochemical, single-readout assay that uses extracted gene-proteins from Rat forebrain in a tissue-based cell-free assay. Measurements were taken 1 hour after chemical dosing in a 96-well plate.NVS_TR_rVMAT2 is one of one assay component(s) measured or calculated from the NVS_TR_rVMAT2 assay. It is designed to make measurements of radioligand binding, a form of binding reporter, as detected with scintillation counting signals by Filter-based radiodetection technology.Data from the assay component NVS_TR_rVMAT2 was analyzed into 1 assay endpoint. This assay endpoint, NVS_TR_rVMAT2, was analyzed in the positive analysis fitting direction relative to DMSO as the negative control and baseline of activity. Using a type of binding reporter, loss-of-signal activity can be used to understand changes in the binding as they relate to the gene Slc18a2. Furthermore, this assay endpoint can be referred to as a primary readout, because the performed assay has only produced 1 assay endpoint. To generalize the intended target to other relatable targets, this assay endpoint is annotated to the transporter intended target family, where the subfamily is vesicular transporter.
Binding assays used specific radioligands (tritiated, iodinated) with non-radioactive competitive displacement ligands in agonist or antagonist protocols (as indicated) and various reference compounds and inhibitors to titrate specific binding to receptors and transporters. Most enzyme assays (CYPs, kinases, phosphatases, proteases, HDACs) used recombinant protein and specific substrates (fluorescence mostly, some colorimetric and radioactive) and inhibitors, followed by a biochemical separation of substrate and product. All assays for the biochemical HTS were initially run in duplicate at a single concentration (10 uM for CYP450 assays and 25 uM for all others). […] Each assay was run with positive and negative controls, and concurrent controls on every plate. The follow-up (secondary) screen tested active chemical-pairs in concentration series, as well as a few additional assays not tested in the primary screen, some selected negative inactives, and several cases re-run in the concentration series for confirmatory purposes.

Row | Compound | outcome | AC50
1 | CCCCCCCCCCCCN(C)C | inactive | 
2 | O=C(N[C@H]1CN2CCC1CC2)c1ccc2c(c1)OCCO2 | inactive | 
3 | Oc1cc(Cl)c(Cl)cc1Cl | inactive | 
4 | [Cl][Sn]([c]1ccccc1)([c]1ccccc1)[c]1ccccc1 | inactive | 
5 | Oc1cccc(-c2ccccc2)c1 | inactive | 
6 | O=C(O)COc1cc(Cl)c(Cl)cc1Cl | inactive | 
7 | CCCCCCCCCCCCOS(=O)(=O)O | inactive | 
8 | CCOP(=O)(OCC)OC(=CCl)c1ccc(Cl)cc1Cl |  | 10.9 µM (active)
9 | N#Cc1cccnc1 | inactive | 
10 | CC1CC(=O)O1 (stereo not given) | inactive | 
